Data: PubChem BioAssay (NCATS)
A number with no mark means an inactive call. Inconclusive results are not listed. A call without a number means that no potency is given here. Active and inactive are the calls of the source. Unless noted, calls follow the shape of the dose curve; as a rule, active = well fitted curve in the direction sought with a large enough effect; inconclusive = small, poorly fitted or top-dose-only effect, or another doubt; inactive = no such curve, though single readings can be large; an effect the other way counts as inactive or inconclusive.

Legend:
[1] = target: Cytochrome P450 1A2 (Homo sapiens) (UniProt P05177); assay: p450-cyp1a2 (AID 410; calls by dose curve; also: potency is read from the fitted curve at half-maximal effect)
Sequence of Cytochrome P450 1A2 (Homo sapiens) (P05177 whole entry, looked up): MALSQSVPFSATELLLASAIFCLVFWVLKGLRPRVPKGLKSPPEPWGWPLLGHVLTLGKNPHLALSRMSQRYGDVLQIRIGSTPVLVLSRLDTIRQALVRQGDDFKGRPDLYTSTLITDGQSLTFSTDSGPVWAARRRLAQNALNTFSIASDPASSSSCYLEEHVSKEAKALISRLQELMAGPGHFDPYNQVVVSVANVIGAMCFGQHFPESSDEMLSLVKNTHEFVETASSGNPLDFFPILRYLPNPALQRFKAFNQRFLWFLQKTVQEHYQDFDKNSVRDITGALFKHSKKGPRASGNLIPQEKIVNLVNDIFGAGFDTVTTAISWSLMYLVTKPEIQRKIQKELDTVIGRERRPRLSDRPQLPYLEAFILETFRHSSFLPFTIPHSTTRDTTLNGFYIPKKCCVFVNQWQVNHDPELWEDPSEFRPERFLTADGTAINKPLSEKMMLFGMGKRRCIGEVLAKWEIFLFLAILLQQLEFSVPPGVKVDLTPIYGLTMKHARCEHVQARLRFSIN
Method in brief: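 O-Demethylation of luciferin 6' methyl ether by human CYP1A2 is monitored as luciferase luminescence. Substrate sits at Km (100uM); enzyme is 20nM. Values are scaled to 57 uM furafylline as maximal inhibition.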

[2] = target: Glucocorticoid receptor (Homo sapiens) (UniProt P04150); assay: GR-GFP Redistribution (AID 450;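 active = compounds whose dose series gives a full or clear partial fitted curve of increased nuclear translocation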; also: potency is read from the fitted curve at half-maximal effect)
Sequence of Glucocorticoid receptor (Homo sapiens) (P04150 whole entry, looked up, the tested form may be a part): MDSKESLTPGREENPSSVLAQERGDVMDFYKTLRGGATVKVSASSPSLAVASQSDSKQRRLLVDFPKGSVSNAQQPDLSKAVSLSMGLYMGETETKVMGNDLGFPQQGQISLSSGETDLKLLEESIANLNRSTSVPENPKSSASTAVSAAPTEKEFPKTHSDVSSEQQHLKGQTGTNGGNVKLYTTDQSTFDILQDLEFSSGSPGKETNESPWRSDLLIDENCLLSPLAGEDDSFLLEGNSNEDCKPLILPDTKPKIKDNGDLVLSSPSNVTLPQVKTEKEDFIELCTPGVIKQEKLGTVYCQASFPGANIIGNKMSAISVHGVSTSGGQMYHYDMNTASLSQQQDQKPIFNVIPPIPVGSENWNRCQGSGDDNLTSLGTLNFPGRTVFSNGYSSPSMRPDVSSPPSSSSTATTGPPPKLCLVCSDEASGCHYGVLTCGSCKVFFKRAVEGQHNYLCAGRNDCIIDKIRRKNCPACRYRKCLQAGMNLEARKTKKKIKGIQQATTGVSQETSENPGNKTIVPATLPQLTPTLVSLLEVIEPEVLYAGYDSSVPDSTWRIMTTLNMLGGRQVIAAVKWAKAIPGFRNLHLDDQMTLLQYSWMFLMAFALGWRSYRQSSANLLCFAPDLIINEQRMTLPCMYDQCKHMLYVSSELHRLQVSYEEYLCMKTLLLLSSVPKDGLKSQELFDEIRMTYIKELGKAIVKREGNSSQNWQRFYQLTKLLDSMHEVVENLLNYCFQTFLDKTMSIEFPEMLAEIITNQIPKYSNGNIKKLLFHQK

[3] = target: Glucocorticoid receptor (Homo sapiens) (UniProt P04150); assay: GR-EFC Redistribution (AID 451; calls by dose curve; also: potency is read from the fitted curve at half-maximal effect); details: CHO-K1 GR-EFC translocation, beta-gal luminescence, 2 h
Method in brief: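 CHO-K1 cells expressing nuclear EA and GR-ED fragments of b-gal; compounds titrated up to 46 uM final, 2 h at 37 C. GR nuclear translocation read as complemented b-gal luminescence after 1 h RT detection.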

[4] = target: 3',5'-cyclic-AMP phosphodiesterase 4B (Homo sapiens) (UniProt Q07343); assay: qHTS Assay for Inhibitors of PDE-IV (AID 607; active = well fitted activation curve with a large enough effect in the main read-out, with a control signal flat, not every such curve was filed as active)
Sequence of 3',5'-cyclic-AMP phosphodiesterase 4B (Homo sapiens) (Q07343 whole entry, looked up): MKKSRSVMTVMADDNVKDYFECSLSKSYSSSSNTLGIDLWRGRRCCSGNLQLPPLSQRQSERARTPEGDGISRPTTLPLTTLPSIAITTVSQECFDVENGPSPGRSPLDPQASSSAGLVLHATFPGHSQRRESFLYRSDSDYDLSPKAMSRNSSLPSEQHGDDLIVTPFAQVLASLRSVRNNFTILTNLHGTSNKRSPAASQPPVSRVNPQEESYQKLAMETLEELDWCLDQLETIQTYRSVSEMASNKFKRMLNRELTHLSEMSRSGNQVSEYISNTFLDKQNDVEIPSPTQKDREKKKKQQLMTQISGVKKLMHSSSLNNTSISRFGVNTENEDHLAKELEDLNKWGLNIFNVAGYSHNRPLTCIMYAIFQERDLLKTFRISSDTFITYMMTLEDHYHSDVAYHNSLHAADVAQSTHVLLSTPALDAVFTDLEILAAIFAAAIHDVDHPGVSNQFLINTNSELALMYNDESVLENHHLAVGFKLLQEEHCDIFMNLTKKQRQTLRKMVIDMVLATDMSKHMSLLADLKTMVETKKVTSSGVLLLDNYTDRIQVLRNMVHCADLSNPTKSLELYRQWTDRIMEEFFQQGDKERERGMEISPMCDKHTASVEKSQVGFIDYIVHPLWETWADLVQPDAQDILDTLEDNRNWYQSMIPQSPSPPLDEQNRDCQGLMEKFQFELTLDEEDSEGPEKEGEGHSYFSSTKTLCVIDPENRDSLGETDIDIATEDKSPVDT
Method in brief: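 HEK293 ACTOne cells with CNG channel (1000/well), endogenous PDE4; membrane potential dye, compounds up to 22.9 uM final. Fluorescence Ex 535/Em 590; RO 20-1724 (100 uM final) as reference.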

[5] = target: Cytochrome P450 2C9 (Homo sapiens) (UniProt P11712); assay: qHTS Assay for Inhibitors and Substrates of Cytochrome P450 2C9 (AID 883); also: nearly all actives have a fitted effect of over 60% in size; also: potency is read from the fitted curve at half-maximal effect
Sequence of Cytochrome P450 2C9 (Homo sapiens) (P11712 whole entry, looked up): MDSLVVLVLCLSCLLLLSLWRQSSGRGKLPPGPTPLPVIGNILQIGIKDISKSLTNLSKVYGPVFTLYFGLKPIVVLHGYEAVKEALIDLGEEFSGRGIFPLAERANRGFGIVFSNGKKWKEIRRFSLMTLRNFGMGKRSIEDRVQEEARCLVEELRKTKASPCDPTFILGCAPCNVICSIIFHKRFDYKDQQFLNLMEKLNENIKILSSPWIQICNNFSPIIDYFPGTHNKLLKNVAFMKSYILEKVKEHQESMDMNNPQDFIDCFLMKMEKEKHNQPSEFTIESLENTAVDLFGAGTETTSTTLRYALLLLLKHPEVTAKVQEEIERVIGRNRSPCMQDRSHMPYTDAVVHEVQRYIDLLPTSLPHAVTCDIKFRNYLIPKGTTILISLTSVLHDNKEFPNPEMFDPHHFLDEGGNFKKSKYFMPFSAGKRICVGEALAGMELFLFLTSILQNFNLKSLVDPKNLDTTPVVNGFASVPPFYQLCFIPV
Method in brief: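 Human CYP2C9 (10nM) with Luciferin-H at 100uM (its KM) in 25mM KPO4; compound preincubated 10 min at 37C, then NADPH regeneration for 60 min at 37C. Luciferin read by luminescence after detection reagent; normalized to 57uM sulphaphenazole as full inhibition.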

[6] = target: Cytochrome P450 3A4 (Homo sapiens) (UniProt P08684); assay: qHTS Assay for Activators of Cytochrome P450 3A4 (AID 885); also: nearly all actives have a fitted effect of over 65% in size
Sequence of Cytochrome P450 3A4 (Homo sapiens) (P08684 whole entry, looked up): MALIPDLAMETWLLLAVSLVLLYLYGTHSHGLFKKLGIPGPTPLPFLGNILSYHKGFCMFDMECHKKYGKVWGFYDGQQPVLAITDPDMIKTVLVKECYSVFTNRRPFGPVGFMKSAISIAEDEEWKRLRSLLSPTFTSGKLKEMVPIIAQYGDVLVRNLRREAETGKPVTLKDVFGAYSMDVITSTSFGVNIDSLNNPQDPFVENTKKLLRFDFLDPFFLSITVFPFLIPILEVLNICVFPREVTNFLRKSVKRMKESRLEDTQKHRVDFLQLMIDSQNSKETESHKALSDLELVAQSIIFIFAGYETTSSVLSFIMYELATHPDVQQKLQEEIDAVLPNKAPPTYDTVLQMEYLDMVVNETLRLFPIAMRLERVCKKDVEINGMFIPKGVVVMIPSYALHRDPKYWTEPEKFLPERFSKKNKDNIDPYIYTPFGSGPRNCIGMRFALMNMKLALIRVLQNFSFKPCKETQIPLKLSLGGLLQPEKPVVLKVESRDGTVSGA
Method in brief: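 Human CYP3A4 dealkylates Luciferin-PPXE to luciferin, which luciferase detection converts to light. Substrate was at its KM (25uM), buffer 200mM KPO4, reaction 60 min at RT.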

[7] = target: Cytochrome P450 2D6 (Homo sapiens) (UniProt P10635); assay: qHTS Assay for Inhibitors and Substrates of Cytochrome P450 2D6 (AID 891); also: nearly all actives have a fitted effect of over 60% in size; also: potency is read from the fitted curve at half-maximal effect
Sequence of Cytochrome P450 2D6 (Homo sapiens) (P10635 whole entry, looked up): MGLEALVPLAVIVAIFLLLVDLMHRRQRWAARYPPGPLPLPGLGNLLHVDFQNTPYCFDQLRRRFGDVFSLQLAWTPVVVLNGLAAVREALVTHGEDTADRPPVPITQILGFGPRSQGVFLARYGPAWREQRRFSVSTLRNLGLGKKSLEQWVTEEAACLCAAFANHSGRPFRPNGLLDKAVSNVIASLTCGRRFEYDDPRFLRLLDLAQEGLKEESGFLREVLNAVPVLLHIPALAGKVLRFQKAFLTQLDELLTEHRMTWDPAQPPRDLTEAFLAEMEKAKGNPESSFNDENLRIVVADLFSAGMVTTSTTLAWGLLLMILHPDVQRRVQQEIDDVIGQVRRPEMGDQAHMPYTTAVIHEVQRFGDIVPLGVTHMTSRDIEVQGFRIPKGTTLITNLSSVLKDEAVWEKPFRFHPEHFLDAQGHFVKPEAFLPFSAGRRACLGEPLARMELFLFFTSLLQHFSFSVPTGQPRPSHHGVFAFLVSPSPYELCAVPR
Method in brief: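 Luminescent read-out of luciferin formed by 5 nM human CYP2D6 demethylating 30 uM Luciferin-ME EGE (Km level) over 60 min at room temperature after NADPH regeneration addition. Data normalized to full inhibition by 1.43 uM quinidine.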

[8] = target: Cytochrome P450 2C19 (Homo sapiens) (UniProt P33261); assay: qHTS Assay for Inhibitors and Substrates of Cytochrome P450 2C19 (AID 899); also: nearly all actives have a fitted effect of over 60% in size; also: potency is read from the fitted curve at half-maximal effect
Sequence of Cytochrome P450 2C19 (Homo sapiens) (P33261 whole entry, looked up): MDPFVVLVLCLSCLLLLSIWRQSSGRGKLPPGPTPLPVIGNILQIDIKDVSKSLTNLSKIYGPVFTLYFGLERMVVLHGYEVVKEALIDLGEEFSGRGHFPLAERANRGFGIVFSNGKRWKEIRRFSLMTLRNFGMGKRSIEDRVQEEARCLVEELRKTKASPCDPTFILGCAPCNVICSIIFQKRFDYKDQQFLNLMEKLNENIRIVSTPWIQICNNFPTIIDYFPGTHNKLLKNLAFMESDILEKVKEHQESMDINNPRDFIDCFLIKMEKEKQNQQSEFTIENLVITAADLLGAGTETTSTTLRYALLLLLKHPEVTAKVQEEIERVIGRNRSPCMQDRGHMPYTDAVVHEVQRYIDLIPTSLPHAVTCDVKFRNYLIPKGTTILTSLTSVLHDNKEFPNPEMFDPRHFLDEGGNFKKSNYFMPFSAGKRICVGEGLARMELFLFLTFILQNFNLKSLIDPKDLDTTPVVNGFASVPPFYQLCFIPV
Method in brief: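 5 nM human CYP2C19 with 10uM Luciferin-H EGE (at KM) in 50mM KPO4, compound preincubated 10 min at 37C, then NADPH regeneration for 60 min at 37C. Luciferin read by luminescence after detection reagent; normalized to 57uM ketoconazole as full inhibition.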

[9] = target: DNA dC->dU-editing enzyme APOBEC-3G (Homo sapiens) (UniProt Q9HC16); assay: qHTS for inhibitors of Vif-A3G interactions: Validation (AID 588379)
Sequence of DNA dC->dU-editing enzyme APOBEC-3G (Homo sapiens) (Q9HC16 whole entry, looked up): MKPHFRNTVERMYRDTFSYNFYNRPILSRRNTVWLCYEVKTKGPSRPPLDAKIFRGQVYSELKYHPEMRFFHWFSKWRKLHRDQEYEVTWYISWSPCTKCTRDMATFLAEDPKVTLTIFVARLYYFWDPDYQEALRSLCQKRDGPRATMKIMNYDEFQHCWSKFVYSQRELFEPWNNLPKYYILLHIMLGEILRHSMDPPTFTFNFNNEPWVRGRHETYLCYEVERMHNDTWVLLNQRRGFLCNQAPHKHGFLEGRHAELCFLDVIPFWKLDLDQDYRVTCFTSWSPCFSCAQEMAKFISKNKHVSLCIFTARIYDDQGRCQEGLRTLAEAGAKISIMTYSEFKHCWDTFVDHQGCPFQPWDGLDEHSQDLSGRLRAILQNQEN
Method in brief: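 Yellow fluorescence (Ex 488, Em 500-530) of Vif-coexpressing HeLa A3G-eYFP cells, scanned by Acumen cytometer, reports blocked A3G degradation. Cells plated at 700/well overnight at 37 deg C before compound addition, then a further overnight compound incubation at 37 deg C.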

[10] = target: Mitogen-activated protein kinase 10 (Mus musculus) (UniProt Q61831); assay: JNK3 AlphaScreen Assay (AID 530; active = well fitted curve in either direction with a large enough effect, not every such curve was filed as active;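 also: kinase came from lysate of stimulated human HepG2 cells; signal reports phosphorylation of biotinylated GST-cJun 1-79 at Ser73 with 10 µM ATP; series mostly up to about 57 µM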)
Method in brief: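 Activity was read by AlphaScreen after JNK3-containing HepG2 lysate (cytokine pre-activated) phosphorylated biotinylated GST-cJun with 10 uM ATP at room temperature. Phospho-Ser73 cJun antibody with Protein-A acceptor beads provided detection.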

[11] = target: Cytochrome P450 3A4 (Homo sapiens) (UniProt P08684); assay: qHTS Assay for Inhibitors and Substrates of Cytochrome P450 3A4 (AID 884); also: potency is read from the fitted curve at half-maximal effect; nearly all actives have a fitted effect of over 50% in size
Method in brief: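 Luminescent readout of luciferin produced by CYP3A4 (20 nM) dealkylation of Luciferin-PPXE, 25 uM (its KM). NADPH-driven reaction ran 60 min at RT after 10 min compound preincubation; data scaled to 57 uM ketoconazole as 100% inhibition.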

Row | SMILES | Potency [1] | Potency [2] [µM] | Potency [3] [µM] | Potency [4] | Potency [5] | Potency [6] | Potency [7] | Potency [8] | outcome [9] | Potency [10] | Potency [11]
1 | O=c1cc(-c2ccccc2O)oc2c(O)c(O)ccc12 | 2.51 µM (active) | > 46 | > 46 | inactive | 1.26 µM (active) | inactive | 15.8 µM (active) | 1.26 µM (active) | inactive |  | 
2 | CC(C)C[C@@H](CC(=O)N[C@@H](CCCN)CC(=O)N[C@@H]1CCCC[C@H]1C(=O)N[C@H](CC(=O)N[C@@H](CCC(=O)O)CC(=O)O)Cc1c[nH]c2ccccc12)NC(=O)[C@@H]1CNCC[C@H]1N | inactive |  | > 46 | inactive | inactive |  | inactive | inactive |  | inactive | 
3 | C/C(=C\COc1cc(=O)[nH]c2ccccc12)CC[C@@H](O)C(C)(C)O | 20 µM (active) | > 46 |  | inactive | inactive |  | inactive | inactive |  | inactive | 
4 | O=c1cc(-c2ccc(O)c(O)c2)oc2cccc(O)c12 | 0.158 µM (active) | > 46 |  | inactive | 7.94 µM (active) | inactive | inactive |  | inactive |  | 15.8 µM (active)
5 | CC(=O)[C@@H]1[C@H]2[C@@H](C(=O)[C@H]3OC[C@H]2O3)[C@@H]2C=Cc3ccccc3N12 | 31.6 µM (active) | > 46 | > 46 | inactive |  |  |  | 5.01 µM (active) |  |  | 
6 | CC(C)C[C@@H](CC(=O)N[C@@H](CCC(=O)O)CC(=O)O)NC(=O)[C@@H]1CNCC[C@H]1NC(=O)C[C@@H](NC(=O)C[C@H](CO)NC(=O)[C@@H]1CCCC[C@H]1N)C(C)C | inactive |  | > 46 | inactive | inactive |  | inactive | inactive |  | inactive | 
7 | COc1cc(-c2cc(=O)c3ccccc3o2)ccc1O | 0.0794 µM (active) | > 46 | > 46 | inactive | 6.31 µM (active) | inactive | 31.6 µM (active) | 6.31 µM (active) | inactive |  | 15.8 µM (active)
8 | C=C(CO)[C@H]1Cc2c(ccc3c(=O)c4c(oc23)COc2cc(OC)c(OC)cc2-4)O1 | inactive | > 46 | > 46 | inactive | inactive |  | inactive | inactive |  |  | 
9 | COc1ccc2c(c1)[C@]1(C)CCC[C@](C)(CO)[C@@H]1CC2 | 15.8 µM (active) | > 46 | > 46 |  | 7.94 µM (active) |  | inactive | 3.16 µM (active) |  | inactive | 
10 | Cc1ccc(C(=O)[C@@H]2[C@@H]3[C@@H](C(=O)[C@@H]4OC[C@H]3O4)[C@@H]3C=Cc4ccccc4N23)cc1 | 15.8 µM (active) | > 46 | > 46 | inactive | 10 µM (active) |  |  | 15.8 µM (active) |  |  | 
11 | C=C1CC[C@H]2C(C)(C)[C@H](O)CC[C@]2(C)[C@@H]1COc1ccc2ccc(=O)oc2c1 | 31.6 µM (active) | > 46 | > 46 |  | 3.98 µM (active) |  | inactive | 6.31 µM (active) |  | inactive | 
12 | O=c1c(O)c(-c2cccc(O)c2)oc2ccccc12 | 0.501 µM (active) | > 46 | > 46 |  | 15.8 µM (active) | inactive |  | 25.1 µM (active) | inactive |  | 15.8 µM (active)
13 | O=c1c(O)c(-c2ccc(O)c(O)c2)oc2ccccc12 | 0.251 µM (active) | > 46 | > 46 |  |  | inactive |  |  |  |  | 
14 | CC(C)=CCC/C(C)=C/COc1c2ccoc2cc2oc(=O)ccc12 | 0.316 µM (active) | > 46 | > 46 |  | 0.0316 µM (active) |  | 0.0631 µM (active) | 0.01 µM (active) |  |  | 
15 | CC(C)[C@@H](CC(=O)N[C@@H]1CCNC[C@H]1C(=O)N[C@H](CC(=O)N[C@@H](CCC(=O)O)CC(=O)O)Cc1c[nH]c2ccccc12)NC(=O)C[C@H](Cc1c[nH]c2ccccc12)NC(=O)[C@@H]1CCCC[C@H]1N | inactive |  | > 46 | inactive |  |  | inactive | inactive |  | inactive | 
16 | CC(C)C[C@@H](CC(=O)N[C@H](CC(=O)N[C@@H]1CCNC[C@H]1C(=O)N[C@H](CC(=O)N[C@@H](CCC(=O)O)CC(=O)O)CC(C)C)C(C)C)NC(=O)[C@@H]1CNCC[C@H]1N | inactive |  | > 46 | inactive |  |  | inactive | inactive |  | inactive | 
17 | CC(C)C[C@@H](CC(=O)N[C@@H](CCCN)CC(=O)N[C@@H]1CCNC[C@H]1C(=O)N[C@H](CC(=O)N[C@@H](CCC(=O)O)CC(=O)O)Cc1c[nH]c2ccccc12)NC(=O)[C@@H]1CNCC[C@H]1N | inactive |  | > 46 | inactive | inactive |  | inactive | inactive |  |  | 
18 | CC(C)[C@@H](CC(=O)N[C@@H]1CCNC[C@H]1C(=O)N[C@H](CC(=O)N[C@@H](CCC(=O)O)CC(=O)O)Cc1c[nH]c2ccccc12)NC(=O)C[C@H](CO)NC(=O)[C@@H]1CCCC[C@H]1N | inactive |  | > 46 | inactive | inactive |  | inactive | inactive |  | inactive | 
19 | CC(C)C[C@H](NC(=O)[C@@H](NC(=O)N[C@@H](Cc1ccccc1)C(=O)O)[C@H]1CCN=C(N)N1)C(=O)N[C@H](C=O)Cc1ccccc1 | inactive |  | > 46 |  | inactive |  | inactive |  |  | inactive | 
20 | NCCC[C@@H](CC(=O)N[C@@H]1CCCC[C@H]1C(=O)N[C@H](CC(=O)N[C@@H](CCC(=O)O)CC(=O)O)Cc1c[nH]c2ccccc12)NC(=O)C[C@H](CO)NC(=O)[C@@H]1CCCC[C@H]1N | inactive |  | > 46 |  |  |  | inactive | inactive |  | inactive | 
